# Assay results reported in PMC5540273 (PLoS ONE, 2017).
# Key:
# Conditions in all cases: concentration: 1 μM, replicates: in singlicate; n = 1
# PIK3C2G = tested on: PIK3C2G
# PIK3CA = tested on: PIK3CA
# PIK3CB = tested on: PIK3CB
# PIK3CD = tested on: PIK3CD
# PIK3CG = tested on: PIK3CG
# PIK4CB = tested on: T1, PIK4CB
# T1 construct: gene PI4KB
# PIKFYVE = tested on: PIKFYVE
# PIM1 = tested on: PIM1
# PIM2 = tested on: PIM2
# PIM3 = tested on: PIM3
# PIP5K1A = tested on: PIP5K1A
# PIP5K1C = tested on: PIP5K1C
# PIP5K2B = tested on: PIP5K2B
# PIP5K2C = tested on: T2, PIP5K2C
# T2 construct: gene PIP4K2C
# PKAC-alpha = tested on: T3, PKAC-alpha
# T3 construct: gene PRKACA
# PKAC-beta = tested on: T4, PKAC-beta
# T4 construct: gene PRKACB
# PKMYT1 = tested on: PKMYT1
# PKN1 = tested on: PKN1
# PKN2 = tested on: PKN2
# PLK1 = tested on: PLK1
# 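Further: KINOMEscan kinase panel screen.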
SMILES,%Inh (PIK3C2G) [%],%Inh (PIK3CA) [%],%Inh (PIK3CB) [%],%Inh (PIK3CD) [%],%Inh (PIK3CG) [%],%Inh (PIK4CB) [%],%Inh (PIKFYVE) [%],%Inh (PIM1) [%],%Inh (PIM2) [%],%Inh (PIM3) [%],%Inh (PIP5K1A) [%],%Inh (PIP5K1C) [%],%Inh (PIP5K2B) [%],%Inh (PIP5K2C) [%],%Inh (PKAC-alpha) [%],%Inh (PKAC-beta) [%],%Inh (PKMYT1) [%],%Inh (PKN1) [%],%Inh (PKN2) [%],%Inh (PLK1) [%]
CCn1c(-c2nonc2N)nc2c(-c3ccccc3)ncc(OCCCN)c21.O=C(O)C(F)(F)F.O=C(O)C(F)(F)F [GSK260205],9,0,0,1,0,0,98.8,62,2,44,35,87,10,29,97.6,97.7,0,84,0,0
Nc1ncc(-c2ccc3nccc(-c4ccncc4)c3c2)cc1S(=O)(=O)N1CCCCC1 [GSK1693850],99.8,100,96.9,100,100,95.9,0,8,0,0,0,40,0,62,1,0,0,9,0,76
CN(c1ccc(F)c(NC(=O)c2cccc(OC(C)(C)C#N)c2Cl)c1)c1ccc2nc(NC(=O)C3CC3)sc2n1,30,0,9,0,5,0,50,0,14,6,34,0,3,0,17,0,4,4,0,0
Nc1ncnc2scc(-c3ccc(NC(=O)Cc4cc(F)ccc4F)cc3)c12.O=C(O)C(F)(F)F [SB-731254-M],13,0,0,0,23,22,0,0,0,19,0,0,0,0,13,15,23,4,26,9
COc1cc(Nc2ccnc3cc(-c4ccncc4)ccc23)cc(OC)c1OC.Cl [GW494610],0,0,0,0,0,0,0,11,0,0,0,36,8,27,0,2,0,0,7,0
